Results published in PubChem BioAssay (NCI).
Compounds without any hit were thinned out: in the full panel of roughly 83,000, 20% have a hit.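 Negative percent growth values reflect cell death: -40 means 40% of the cells present at the start died, and -100 means all died.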 Values without a mark were called inactive. The source made the active and inactive calls. Rule for the calls: active = growth percent below 10; inactive = the rest.

How the values were obtained:
Test in all cases: NCI-60 one-dose screen, 48 h (100 = growth as untreated, 0 = no growth, -100 = all killed)
Details in all cases: 10 µM unless noted
[1] = tested on: HCT-15 colon
[2] = tested on: HT29 colon
[3] = tested on: SNB-75 CNS
[4] = tested on: SNB-19 CNS
[5] = tested on: U251 CNS
[6] = tested on: PC-3 prostate
[7] = tested on: SK-MEL-5 melanoma
[8] = tested on: UACC-62 melanoma
[9] = tested on: LOX IMVI melanoma
[10] = tested on: SK-MEL-28 melanoma
[11] = tested on: SK-MEL-2 melanoma
[12] = tested on: EKVX NSCLC
[13] = tested on: SN12C renal
[14] = tested on: UO-31 renal
[15] = tested on: TK-10 renal
[16] = tested on: ACHN renal
[17] = tested on: CAKI-1 renal
[18] = tested on: A498 renal
[19] = tested on: CCRF-CEM leukemia
[20] = tested on: MOLT-4 leukemia

Compound	growth [1]	growth [2]	growth [3]	growth [4]	growth [5]	growth [6]	growth [7]	growth [8]	growth [9]	growth [10]	growth [11]	growth [12]	growth [13]	growth [14]	growth [15]	growth [16]	growth [17]	growth [18]	growth [19]	growth [20]
CCN1C(=O)N(CC)C2C1NN=c1s/c(=C\c3ccco3)c(=O)n12 (stereo not given)	19.9%	8.57% (active)	-1.06% (active)	22.7%	22.7%	17.7%	12.8%	29.2%	40.4%	58.9%	30%	36.3%	47.5%	60%	57.6%	54.9%	46%	21.5%	10%	31.7%
COc1ccc(C(=O)C(CN(C)C)c2ccc(OC)cc2)cc1 (stereo not given)	30.4%	13.2%	64.7%	90.7%	69.2%	39.1%	95.5%	32.1%	31.3%	79%	75.1%	90.7%	62.5%	67.9%	52%	54.1%	73.9%	64.4%	3.8% (active)	52.9%
Cc1ccc2c(C)c3c(ccc4ccccc43)c[n+]2c1	95.8%	88.1%	65%	24%	24.5%	52.9%	-25.6% (active)	74.2%	91.9%	77.8%	98.4%	44.1%	26.3%	45.9%	111%	91.7%	75.9%	89.7%	57.1%	61.3%
Nc1c(C(=O)C[C@@H](N)CO)ccc2c1C(=O)CCO2	6.97% (active)	-3.16% (active)	86.2%	27.4%	16.7%	57%	60.8%	30.5%	-61.7% (active)	39.1%	46.8%	97.8%	32.7%	45.5%	71.4%	45.6%	29.8%	-37.5% (active)	20.6%	33.4%
CCC(=O)NC1=C(Cl)C(=O)C(NC(=O)CC)=C(Cl)C1=O	101%	106%	107%	115%	92.8%	91.4%	96.3%	102%	66.6%	-1.93% (active)	111%	129%	101%	2.01% (active)	50.5%	21.2%	103%	130%	-42.7% (active)	-41.3% (active)
OC(COCc1ccccc1)COCc1ccccc1	109%	106%	90.8%	111%	96.1%	111%	111%	103%	101%	113%	111%	91.5%	104%	91.6%	109%	99%	96.5%	89.7%	99.5%	96.4%
CC(=O)c1ccc(Br)c([N+](=O)[O-])c1	104%	98%	92.7%	98.7%	104%	104%	99.9%	111%	90%	118%	102%	104%	104%	90.7%	91.5%	111%	-7.58% (active)	76.9%	98.1%	96.8%
COc1ccc(C2NC(=O)c3cc4c(cc3N2)OCO4)cc1 (stereo not given)	12.5%	5.16% (active)	5.9% (active)	34%	17.2%	27.9%	11.9%	25.3%	39.9%	39.8%	10.5%	58.1%	31.6%	67.3%	52.8%	46.3%	55.2%	8.76% (active)	14.8%	16.5%
COc1ccc(/C=C/c2nc3ccccc3c(=O)n2-c2ccc(C#Cc3ccc(C(C)(C)C)cc3)cc2C)c(OC)c1	59.3%	78%	99.4%	105%	75.3%	53%	69.7%	72.6%	80%	109%	104%	85.1%	89.6%	79.5%	101%	105%	76.9%	110%	75.8%	76.5%
NS(=O)(=O)c1ccc(CCn2c(SCC(=O)N/N=C/c3ccccc3O)nc3ccccc3c2=O)cc1	59.9%	10% (active)	23.8%	49.1%	26.8%	36.1%	30.5%	48.8%	43.9%	76.5%	14.2%	75.8%	51.3%	70.4%	70%	87.4%	60.1%	21.7%	18.7%	21.4%
C=C1C[C@@]2(C)C(CC[C@]3(C)C2CC=C2C4CC(C)(C)C[C@@H](OC(=O)/C(C)=C\C)[C@]4(C(=O)O)CC[C@]23C)C(C)(C)C1=O (stereo not given in full)	-16.7% (active)	-20.1% (active)	52.5%	27.6%	-47.9% (active)	-6.78% (active)	26.4%	-12.6% (active)	-65.7% (active)	2.5% (active)	18.8%	31.7%	6.55% (active)	-74.6% (active)	17.2%	-83.8% (active)	-7.09% (active)	-17.4% (active)	2.34% (active)	7.64% (active)
COc1cc(/C=C\c2cc(/C=C\c3ccc(O)c(OC)c3)n(C(=O)Nc3ccc(C(F)(F)F)cc3)n2)ccc1O	25.5%	3.5% (active)	71.8%	48.7%	9.71% (active)	38%	35.4%	31.1%	9.11% (active)	58%	84.5%	61.3%	36.9%	42.9%	77.7%	65.8%	55%	108%	3.42% (active)	11.1%
CS(=O)(=O)c1ccc(C(=O)N2N=C(c3ccccc3)CC2c2ccc3c(c2)OCO3)cc1 (stereo not given)	85.7%	104%	88.2%	103%	91.4%	85.1%	101%	96.4%	95.5%	106%	89.8%	93.4%	94.4%	66.5%	107%	107%	92.5%	86.2%	105%	52.4%
CCCCc1nc(Cl)c(C2CC(c3ccc(S(N)(=O)=O)cc3)=NN2c2ccc(C#N)cc2)[nH]1 (stereo not given)	97%	100%	87.5%	84.9%	76.7%	69.4%	78.3%	68%	86.6%	107%	91%	89.5%	83%	70.5%	100%	101%	67.6%	74.2%	86.8%	76.1%
COc1ccc(-c2nc3ccccc3n3cccc23)cc1	142%	107%	107%	140%	100%	78.6%	99%	88.3%	90%	111%	111%	97.2%	95.1%	45.7%	138%	105%	85.5%	99.4%	89.9%	101%
C#Cc1cccc(Nc2nc3cc([N+](=O)[O-])ccc3nc2Nc2ccc(O)cc2)c1	0.208% (active)	-80.7% (active)	43.8%	23.3%	2.57% (active)	2.88% (active)	47.1%	-15.9% (active)	-87.5% (active)	21.5%	-29.5% (active)	23.1%	24.9%	14.6%	3.86% (active)	9.93% (active)	36.4%	49.4%	6.32% (active)	0.253% (active)
